# GALK inhibitor – inhibitors of human galactokinase | P51570 | Purified GALK, Kinase-Glo residual ATP luminescence | Potency, µM (top dose mostly 57.5 µM), without a hit: top-dose activity change, negative = inhibition, hits mostly inhibitors | 270,000 compounds, 0.007% hits | AID 1868; note: potency is the fitted concentration of half-maximal effect; % is set by controls: 0 for no effect and ±100 for the full control effect
#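 Kinase-Glo Plus luminescence measured ATP left after a 1 h room-temperature reaction. The reaction used 5 nM GALK, 100 uM galactose and 35 uM ATP at pH 8.0 (20 mM HEPES, 5 mM MgCl2, 60 mM NaCl, 1 mM DTT, 0.01% BSA).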
# KinaseGlo FLuc – counter-screen: inhibitors of Kinase-Glo firefly luciferase | Q27757 | Kinase-Glo luciferase, ATP luminescence, 8 min | Potency, µM (titrated, usually from 38.3 µM), without a hit: at the highest dose activity change, negative = inhibition, usual class: inhibitors | 200,000 compounds, 0.28% hits; note: potency is the fitted concentration of half-maximal effect; % is set by controls: 0 for no effect and ±100 for the full control effect; nearly all actives have a fitted effect of over 60% in size
#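 Compound is pinned into ATP-containing buffer (10 uM ATP, imidazole pH 7.2, 7 mM MgCl2). Kinase-Glo luciferase reagent is then added. Light output is recorded following an 8-min room-temperature incubation.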
# Tb PFK inh-1 – inhibitors of T. brucei phosphofructokinase; O15648; Potency, µM (highest dose often 57.5 µM), without a hit: top-dose activity, negative = inhibition, hits mostly inhibitors; T. brucei PFK, ADP-Glo luminescence; 330,000 compounds, 0.17% hits;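 note: potency is the fitted concentration of half-maximal effect; 0% = uninhibited 1x PFK enzyme wells and -100% = no-enzyme wells; nearly all actives have a fitted effect of over 60% in size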
#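 ADP-Glo luminescence quantified ADP after 45 min at room temperature, with 1.25 nM T. brucei PFK, 0.1 mM ATP and 0.5 mM fructose-6-phosphate in pH 8.0 TEA buffer. qHTS titrations up to 57 µM; curves classified by quality.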
# CBFb-RUNX1 inh – CBF-beta/RUNX1 interaction disruption. Potency, µM (titrated, usually from 59.8 µM), inactives show at the highest dose activity, negative = inhibition, most hits filed as inhibitors. 230,000 tested, under 10 active. Q01196+Q13951. AlphaScreen CBFb-His/RUNX1-biotin binding, biochemical; note: % of control where 0% means no effect
#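 His-tagged CBF-beta and biotinylated RUNX1 (30 nM each) were premixed 20 min at room temperature, exposed to compound for 15 min, then given nickel-chelate and streptavidin AlphaScreen beads (50 ng each). After 90 min, AlphaScreen signal was read.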
# PKM2 act – increases activity of human pyruvate kinase M2; purified PKM2, Kinase-Glo ATP luminescence, activation; response scale: 0% is enzyme alone, no compound; AID 1631; P14618; 260,000 compounds, 0.34% hits; Potency, µM (doses to about 57.5 µM), inactives show at the top dose activation, actives largely listed as activators; note: potency is the fitted concentration of half-maximal effect; % is set by controls: 0 for no effect and ±100 for the full control effect; nearly all actives have a fitted effect of over 55% in size
# Target sequence (P14618 whole entry, looked up): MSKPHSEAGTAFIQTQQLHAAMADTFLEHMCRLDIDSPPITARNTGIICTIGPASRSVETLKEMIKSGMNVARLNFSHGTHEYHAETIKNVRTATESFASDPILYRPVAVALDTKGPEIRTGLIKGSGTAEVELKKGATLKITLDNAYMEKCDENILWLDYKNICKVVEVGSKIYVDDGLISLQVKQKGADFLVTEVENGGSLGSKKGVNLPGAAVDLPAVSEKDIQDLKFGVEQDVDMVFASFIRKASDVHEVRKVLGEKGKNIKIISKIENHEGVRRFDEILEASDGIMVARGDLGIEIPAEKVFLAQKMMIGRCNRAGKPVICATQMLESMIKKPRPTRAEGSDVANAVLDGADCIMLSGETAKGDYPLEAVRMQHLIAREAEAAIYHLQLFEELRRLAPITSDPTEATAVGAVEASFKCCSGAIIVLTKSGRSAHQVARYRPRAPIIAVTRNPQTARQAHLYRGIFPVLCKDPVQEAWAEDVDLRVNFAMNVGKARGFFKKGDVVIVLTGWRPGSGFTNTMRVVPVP
#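 hPK-M2, >95% pure; 0.1 mM ADP / 0.5 mM PEP final; imidazole pH7.2 buffer w/ 7 mM MgCl2, 50 mM KCl; 1 h RT; Kinase-Glo lum. Intermediate enzyme activity for dual inhibitor/activator qHTS.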
# TbPFK ATP – orthogonal confirmation of T. brucei phosphofructokinase inhibitors; shares compounds with Tb PFK inh-1; Tb PFK enzyme, ATP depletion, Kinase-Glo Plus luminescence; Potency, µM (highest dose often 57.5 µM), for the others: top-dose inhibition; 1,100 compounds, 47% hits; calls by dose curve; note: potency is the fitted concentration of half-maximal effect; nearly all actives have a fitted effect of over 60% in size
# Tb PFK inh-2 – T. brucei PFK enzyme inhibition, hit validation | Potency, µM (doses to about 57.5 µM), without a hit: at the highest dose activity change, negative = inhibition, actives largely listed as inhibitors | shares compounds with Tb PFK inh-1 | AID 504637 | 1,100 compounds, 41% hits | purified T. brucei PFK, ADP-Glo luminescence, 45 min;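 note: potency is the fitted concentration of half-maximal effect; plate controls were full PFK enzyme control for no effect and no enzyme control for full effect; nearly all actives have a fitted effect of over 60% in size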
# An asterisk follows results filed as active; ? = inconclusive; / = no result given; [ ] = remark or other dose. Most compounds without a hit are left out; they make up all but 0.56% or so of the library. Unless noted, calls come from the whole dose curve; as a rule, active = well fitted curve in the direction sought with a large enough effect; inconclusive = small, poorly fitted or top-dose-only effect, or another doubt; inactive = no such curve, though single readings can be large; an effect the other way counts as inactive or inconclusive.
SMILES,GALK inhibitor,KinaseGlo FLuc,Tb PFK inh-1,CBFb-RUNX1 inh,PKM2 act,TbPFK ATP,Tb PFK inh-2
CCCCC(CC)COC(=O)c1ccc(C(=O)OCC(CC)CCCC)c(C(=O)OCC(CC)CCCC)c1 (stereo unspecified),/,/,/,19%[21.7 µM],/,/,/
COc1ccc(C=O)cc1O,/,0%,-9%,11%[2.36 µM],0%,/,/
O=C1N(c2ccc(Cl)c(Cl)c2)CN(Cc2ccccc2)CN1n1cnnc1,-4%,17%,27µM*,2%,-5%,?,-16%
Cc1ccc(-c2c[n+](Cc3ccc(Cl)c(Cl)c3)c3n2CCC3)cc1,2%,-2%,6µM*,3%,-9%,4.8µM*,13µM*
CC[C@H](CO)NC(=O)[C@H]1C=C2c3cccc4[nH]cc(c34)C[C@@H]2N(C)C1,/,1%[17.1 µM],/,?,/,/,/
CC(=O)O/C(=C1/C[C@H]2[C@@H]3CC=C4C[C@@H](OC(C)=O)CC[C@]4(C)[C@@H]3CC[C@]2(C)C1=O)C(F)(F)F,/,-5%[7.66 µM],/,/,/,/,/
O=[N+]([O-])c1ccc(Cl)c([N+](=O)[O-])c1,/,/,-19%,/,/,/,/
Nc1ccc2nc(-c3cccc(-c4nc5ccc(N)cc5[nH]4)c3)[nH]c2c1,-2%,/,?,/,/,5%,1%
COc1ccc(OCC(=O)OCC(=O)Nc2ccc3[nH]c(=O)[nH]c3c2)cc1,/,/,30µM*,/,/,?,?
[Cl-].[Cl-].[Hg+2],/,/,/,3%[21.7 µM],/,/,/
Cc1ccccc1N(CC(=O)NC1CCCC1)C(=O)c1csnn1,3%,1%,-1%,7%,?,/,/
O=C(N/N=C\C=C\c1ccco1)C1COc2ccccc2O1 (stereo unspecified),-1%,/,24µM*,-4%,27%,21µM*,?
O=C(NNC(=O)c1ccc2nonc2c1)Nc1ccc(Cl)cc1,3%,/,15µM*,4%,0%,?,?
C[N+]1([O-])CCC[C@@H]1c1cccnc1 (stereo partly specified),/,/,/,9%,/,/,/
c1nc[n]([Sn]([CH]2CCCCC2)([CH]2CCCCC2)[CH]2CCCCC2)n1,/,/,/,3%,/,/,/
O=C1NC(=Nc2ccccc2)S/C1=C\C=C\c1ccco1,0%,-15%,7.6µM*,-2%,4%,?,?
CN1CCN(c2cccc3c2C(=O)c2ccccc2C3=O)CC1,2%,-3%,5%,-7%,2%,/,/
Nc1c(/C=C2/C=CC(=O)C(O)=C2)c(=O)nc2sc(CC(=O)N3CCCCC3)nn12,-25%,/,19µM*,/,8%,2.7µM*,3.8µM*
O=C(O)C[C@H]1NCc2cc3ccccc3nc21,/,-2%[7.66 µM],/,/,/,/,/
O=C(O[C@@H]1OC2COC(=O)c3cc(O)c(O)c(O)c3-c3c(cc(O)c(O)c3O)C(=O)O[C@@H]([C@H]1O)[C@@H]2O)c1cc(O)c(O)c(O)c1,/,0%,2.1µM*,/,9%,0.067µM*,0.085µM*
Oc1cc2c(cc1O)[C@H]1c3ccccc3CNC1CC2 (stereo partly specified),/,-5%,/,-1%,/,/,/
CCc1ccccc1NC(=O)CNCc1ccccc1,12%,-4%,-2%,4%,-2%,/,/
O=C(Nc1ccccc1)c1ccccc1I,/,/,/,25%,/,/,/
O=[N+]([O-])c1ccc(NCc2ccc3c(c2)OCO3)cc1,4%,0%,6µM*,-11%,-1%,4.8µM*,12µM*
O=c1[nH]cnc2[nH]cc(CN3CCCCC3)c12,/,-2%[7.66 µM],/,/,/,/,/
SMILES,GALK inhibitor,KinaseGlo FLuc,Tb PFK inh-1,CBFb-RUNX1 inh,PKM2 act,TbPFK ATP,Tb PFK inh-2
COc1ccc(NS(=O)(=O)c2ccc(C)c(NC(=O)CN3C(=O)NC4(CCCC4)C3=O)c2)cc1,/,/,?,/,/,-27%,?
O=[N+]([O-])c1ccccc1-c1ccccc1,/,/,/,24%[21.7 µM],/,/,/
O=c1c2ccccc2sn1-c1cc(S(=O)(=O)N2CCOCC2)ccc1N1CCCC1,0%,-3%,9.5µM*,4%,-99%,?,?
Oc1c(Cl)cccc1Cl,/,/,/,-4%[21.7 µM],/,/,/
Cc1ccc(NC(=O)c2ccc(Cl)c(N3C(=O)C=CC3=O)c2)cc1,-1%,-1%,?,-6%,20µM*,12µM*,?
O=C(/C=C/c1ccco1)OCC(=O)N1CCCCC1,/,/,?,/,/,6µM*,?
N#Cc1ccc(CN2CCC3(CC2)CCN(C(=O)Oc2ccccc2)CC3)cc1,/,-4%,/,/,/,/,/
Cc1ccc(N2C(=O)NC(=O)/C(=C/c3ccc(-c4ccc(C(=O)O)c(Cl)c4)o3)C2=O)cc1,-7%,-1%,27%,-10%,25µM*,/,/
C[C@]12[C@H](O)CC3C(CC[C@@H]4C[C@@H](O)CC[C@]34C)[C@@]1(O)CC[C@@H]2C1=CC(=O)OC1 (stereo partly specified),/,-1%,/,2%[21.7 µM],/,/,/
COC(=O)/C=C/C(=O)N[C@@H]1CC[C@@]2(O)[C@H]3Cc4ccc(O)c5c4[C@@]2(CCN3CC2CC2)[C@H]1O5,/,/,/,8%,/,/,/
O=C(CNC(=O)c1cccc(Cl)c1)Nc1ccc(Br)cc1C(=O)c1ccccc1,-1%,-3%,5%,7%,6%,/,/
Cc1c(Nc2cc(Cl)c3nonc3c2[N+](=O)[O-])c(=O)n(-c2ccccc2)n1C,-1%,0%,?,0%,10%,?,?
Cc1nc(SCC(=O)N2CCOCC2)c2c(=O)n(C)c(=O)n(C)c2n1,-1%,/,24µM*,9%,2%,6%,-2%
O=C1C=CC[C@@H]2[C@H]3CCCN4CCC[C@@H](CN12)[C@@H]34,/,0%,/,0%,/,/,/
Cc1ccc(C2=NCC(=O)Nc3ccc(Br)cc32)cc1,-1%,/,0%,/,2%,/,/
S=C(NCCN1CCOCC1)N1CCN(c2cccc(Cl)c2)CC1,1%,/,?,/,1%,?,27µM*
Clc1ccc(CN2C3=NCCN3c3ccccc32)cc1Cl,3%,/,6.7µM*,-1%,-1%,3µM*,6µM*
Cc1ccc2c(c1)N(C(=O)CCC(=O)N1CCC3(CC1)OCCO3)CCO2,-3%,/,0%,/,/,/,/
COc1ccccc1NS(=O)(=O)c1cccc(-n2c(O)c(C=Nc3ccccc3C(=O)O)c3ccccc3c2=O)c1,-23%,/,?,?,-1%,-29%,?
CCn1c(C)c(C(=O)Nc2ccc(OC)cc2)c2cc(OC)ccc21,2%,/,0%,/,/,/,/
O=C1Nc2ccccc2C(=O)C1(Cl)Cc1ccccc1 (stereo unspecified),1%,3%,?,-2%,-4%,11µM*,13µM*
